110 compounds from PubChem BioAssay AID1745849 (National Center for Advancing Translational Sciences (NCATS), 2022) can be followed below.

Screen size: about 2,100 compounds; about 320 (15%) were called active. Inconclusive results (about 52%) are left out. Calls follow the shape of the dose curve; as a rule, active = well fitted cell-killing curve with a large enough effect; inconclusive = small, poorly fitted or top-dose-only effect, or effect the other way; inactive = flat fitted curve, though single readings scatter. This is one part of the list. Where a call stands in place of a potency, no number is given.
Potency is read from the fitted curve at half-maximal effect.

This assay in a line: Viability Counterscreen for CMV-Luciferase Assay of Inhibitors of ATXN expression. Also: nearly all actives have a fitted effect of over 55% in size. Particulars: HEK-293 CMV-luciferase cells viability, protease fluorescence, 24 h. Summed up:
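Fluorescence from cleaved Gly-Phe-AFC (25 uM final, 30 min, ex 405/em 540 nm) reported viability, and the luciferase signal of the same CMV-reporter HEK-293 wells was read 5 min after SteadyGlo addition. Dosing lasted 24 hr.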
On the technique in general: The purpose of a counterscreen is to sort out artefacts and off-target activity.
Turning to `Cc1ccnc(NC(=O)CCCc2c[nH]c3ccccc23)c1`, the Potency entry was “inactive”.

Take `NC1=NC[C@H](Cc2ccccc2)N1CCCCC1CCCCC1`: the Potency entry is “inactive”.

Consider `Cc1ccc(-c2cc(C(=O)NCCCN3CCOCC3)no2)cc1`, for which the Potency entry was “inactive”.

Consider `O=C(c1ccoc1)N1CCN(c2cc(-c3ccco3)nc3cc(-c4ccccc4)nn23)CC1`, for which the Potency entry is “inactive”.

Consider `CN1CCN(c2ccc(-c3cc(NC=O)c4ncc(-c5ccc(F)c(Cl)c5)n4c3)cc2)CC1`, for which the Potency result is “inactive”.

`CN(C)CCNc1ncnc2c1sc1nc(N3CCOCC3)c3c(c12)CC(C)(C)SC3`: the Potency is 17.8 µM (active).

Consider `NC(Cc1ccc(C(F)(F)F)cc1)c1csc(Nc2nccc(C(F)(F)F)n2)n1` (stereo not given), for which the Potency entry was “inactive”.

`CCOC(=O)c1c(C)nn(-c2ccc(NC(=O)/C=C/C(=O)O)cc2)c1C`: the Potency entry is “inactive”.

As for `O=C(Nc1ccc[n+](CC(=O)c2cccc3ccccc23)c1)c1ccccc1`, the Potency was 3.16 µM (active).

Regarding `O=[N+]([O-])c1cc(CN2CCN(c3ccccc3)CC2)c(O)c2ncccc12`, the Potency is 11.2 µM (active).

Take `CC(C)CC(=O)NC(=S)NNC(=O)c1ccc(NC(=O)C2CCCCC2)cc1`: the Potency entry is “inactive”.

For the compound `CC(C)CCNC(=O)COc1cccc2c1OC(C)(C)C2`, the Potency result is “inactive”.

With `O=C1CN(C(=O)c2c(F)cccc2F)C(c2ccc(F)cc2)c2cc(Br)ccc2N1` (stereo not given), the Potency entry was “inactive”.

Turning to `C=CCN(C(=O)CSc1nc2c(sc3ccccc32)c(=O)n1CCN(CC)CC)c1ccccc1`, the Potency is 20 µM (active).

Turning to `Cc1cc(N2CCN(c3nc(-c4ccccc4)cs3)CC2)c2ccccc2n1`, the Potency result is “inactive”.

For the compound `Cc1[nH]c(=O)c(C(=O)/C=C/c2ccccc2)c2c1CCCC2`, the Potency is 11.2 µM (active).

On to `O=C(N/N=C/c1cc([N+](=O)[O-])ccc1O)c1ccc(COc2ccc3c(c2)CCC3)o1`, for which the Potency is 11.2 µM (active).

For the compound `O=C(N/N=C\c1cc(Cl)ccc1O)c1ccc(S(=O)(=O)N2CCCCC2)cc1`, the Potency entry is “inactive”.

With `CC1CCC(CN2C(Nc3ccccc3)=NC[C@@H]2Cc2ccccc2)CC1` (stereo not given in full), the Potency result was “inactive”.

Turning to `O=C(CN1CCCc2ccccc21)N/N=C/c1ccccc1O`, the Potency result is “inactive”.

Consider `CC(=O)c1ccc(S(=O)(=O)N2CCN(CCOc3ccc(Br)cc3)CC2)cc1`, for which the Potency result is “inactive”.

As to `C[C@@H]1CC=C[C@@H]2[C@H]1C(=O)N(Cc1ccccc1)[C@H]2c1ccccc1Br`, the Potency result was “inactive”.

Take `CCCCn1c(N)c(S(=O)(=O)c2ccc(C)cc2)c2nc3ccccc3nc21`: the Potency entry was “inactive”.

As to `Cc1cc(Cl)ccc1-c1cc2nc(NCCCN(C)C)n(C)c(=O)c2s1`, the Potency entry is “inactive”.

In the case of `N=c1ccn(CC(=O)c2ccc(-c3ccccc3)cc2)cc1`, the Potency entry was “inactive”.

`O=C(NN=C1CCCC1)c1cc(-c2ccc(F)cc2)nc2ccccc12`: the Potency result is “inactive”.

`CC(=NNC(=O)c1ccncc1)c1ccc(O)cc1O`: the Potency result was “inactive”.

In the case of `CCn1c2ccccc2c2cc(NC(=O)COC(=O)Cc3cn4ccsc4n3)ccc21`, the Potency result was “inactive”.

`COc1cccc(NC(=O)/C=C/c2ccc(S(=O)(=O)N3CCOCC3)cc2)c1`: the Potency entry was “inactive”.

On to `CCC1(c2ccccc2)ON(c2c(Br)cccc2Br)C1=O` (stereo not given), for which the Potency is 17.8 µM (active).

In the case of `CCOC(=O)c1cnc2ccc(OC)cc2c1Nc1ccc(N2CCN(C)CC2)cc1`, the Potency result was “inactive”.

In the case of `Cc1cc(C)c(C)c(OC(=O)c2sc(Cl)nc2C)c1`, the Potency was 20 µM (active).

For `O=C(c1cc(COc2cccc(C(F)(F)F)c2)on1)N1CCC(c2ccncc2)CC1`, the Potency result is “inactive”.

Regarding `Clc1ccccc1C(c1ccccc1)(c1ccccc1)n1ccnc1`, the Potency result is “inactive”.

Take `O=C(CP(=O)(c1ccccc1)c1ccccc1)N/N=C/c1cc(Br)cc(Br)c1O`: the Potency entry is “inactive”.

Turning to `CCN(CC)CCNc1ccnc2cc(Cl)ccc12`, the Potency entry is “inactive”.

In the case of `O=C(NN=Cc1ccc(O)cc1O)c1ccccc1NS(=O)(=O)c1cccs1`, the Potency entry was “inactive”.

With `Cc1ccc(Sc2nnc(Cc3ccccc3)c3ccccc23)cc1`, the Potency result was “inactive”.

On to `O=C(CC1Sc2ccccc2NC1=O)NNc1cccc(Cl)c1Cl` (stereo not given), for which the Potency entry was “inactive”.

As to `Cn1c(CO)c(-c2ccccc2)c2cc([N+](=O)[O-])ccc21`, the Potency result is “inactive”.

Turning to `COc1cc(Br)cc(/C=N/NC(=O)Cc2ccccc2)c1O`, the Potency result is “inactive”.

For the compound `Cc1ccc(-n2cccn2)c(CN2CCCC(C(=O)c3ccc4c(c3)OCO4)C2)c1` (stereo not given), the Potency result is “inactive”.

Turning to `O=C(Cn1cnc([N+](=O)[O-])c1)Nc1cc(Oc2ccc(Cl)cc2Cl)cc([N+](=O)[O-])c1`, the Potency entry is “inactive”.

As for `COc1cccc(/C=C2/SC(=S)N(CCCC(=O)Nc3ccc(O)cc3)C2=O)c1`, the Potency was 3.98 µM (active).

Regarding `COC(=O)c1ccc(Oc2nc(NC(C)C)nc(N(C)C)n2)cc1`, the Potency entry was “inactive”.

In the case of `COc1cc(NS(=O)(=O)c2ccc(N/C=C(\C#N)c3nc4cc(Cl)ccc4o3)cc2)nc(OC)n1`, the Potency is 14.1 µM (active).

`NC(c1ccccc1)c1csc(NC(=O)Nc2ccccc2Oc2ccccc2)n1` (stereo not given): the Potency entry is “inactive”.

On to `COc1cc([N+](=O)[O-])cc(/C=N/NC(=O)c2ccc(NC(=O)c3ccc(C)cc3)cc2)c1O`, for which the Potency was 1.41 µM (active).

Regarding `COC(=O)COc1ccc(-c2nccc(-c3ccccn3)n2)cc1`, the Potency result is “inactive”.

As for `O=C1/C(=C/c2ccncc2)CCC/C1=C\c1ccncc1`, the Potency is 5.62 µM (active).

Regarding `COC(=O)c1ccc(N2CCOCC2)c(NC(=O)Nc2cccc(OC)c2)c1`, the Potency entry was “inactive”.

Turning to `O=C(N/N=C(\Cc1ncc[nH]1)c1ccccc1)c1cccnc1`, the Potency entry is “inactive”.

As for `Cc1ccc(C)n1-c1ccc(C(=O)N2CCC(C(N)=O)CC2)cc1`, the Potency entry is “inactive”.

In the case of `Cc1ncc(CO)c(/C=N/NC(=O)c2cccc(S(=O)(=O)N3CCCC3)c2)c1O`, the Potency result is “inactive”.

With `Cc1onc(-c2ccccc2)c1C(=O)N/N=C/c1c[nH]c2ccccc12`, the Potency result was “inactive”.

In the case of `N#C/C(=C\c1cccc([N+](=O)[O-])c1)C(=O)NCc1ccc(Cl)cc1`, the Potency is 3.55 µM (active).

For the compound `Nc1ccc2c(c1)OC1(CCCC1)O2`, the Potency result is “inactive”.

Take `Cc1ccc(/C=C2\SC(=S)N(CCCC(=O)Nc3ccc(O)cc3)C2=O)cc1`: the Potency entry was “inactive”.

In the case of `NC(=O)c1cccc(-c2ccnc3c2CC(C(=O)Nc2cccc(C(F)(F)F)c2)O3)c1` (stereo not given), the Potency entry was “inactive”.

On to `Cc1cccc(N2CCN(C(=O)CNC(=O)Cc3ccccc3)CC2)c1C`, for which the Potency result was “inactive”.

Regarding `O=C(Nc1cccc2cccnc12)c1csc(COCCO)n1`, the Potency result was “inactive”.

On to `O=C(Oc1c(CN2CCOCC2)cc(Cl)c2cccnc12)c1ccccc1F`, for which the Potency entry is “inactive”.

For `Cc1ccc(NS(=O)(=O)c2cc3c4c(cccc4c2)C(=O)NC3=O)cc1C`, the Potency entry was “inactive”.

For the compound `COc1cccc(-c2nn(C)c3sc(C(=O)NCCCN(C)Cc4ccccc4)cc23)c1`, the Potency entry is “inactive”.

As for `COc1ccc(CC(=O)N/N=C(\C)c2ccccn2)cc1`, the Potency is 11.2 µM (active).

Turning to `CCN1C(=O)C(CC(=O)Nc2ccc(OC)cc2)N(CCc2ccc(F)cc2)C1=S` (stereo not given), the Potency result was “inactive”.

As for `O=c1c2ccccc2sc2c(CO)ccc(NCCN3CCCCC3)c12`, the Potency is 25.1 µM (active).

In the case of `CCN1CCN(c2cc(C(C)C)nc3c(-c4ccccc4)c(C)nn23)CC1`, the Potency entry was “inactive”.

Take `CCc1cc[n+](C2=C([O-])c3ccccc3C(=O)/C2=N\S(=O)(=O)c2cccs2)cc1`: the Potency was 17.8 µM (active).

For `Cc1ccc(NC(=O)C2CCN(S(=O)(=O)c3ccc(N4CCCC4=O)cc3)CC2)cc1Cl`, the Potency entry is “inactive”.

On to `Cc1sc2cc3c(c(C(=O)c4ccccc4)[n+]2c1C)-c1cccc2cccc-3c12`, for which the Potency is 10 µM (active).

Regarding `C/C(=N\NC(=O)c1cc(-c2cccnc2)nc2ccccc12)c1ccc(O)cc1O`, the Potency result is “inactive”.

Turning to `CN(C)CCNC(=O)c1cccc(-c2cnc3c(NC=O)cc(/C=C/c4ccccc4)cn23)c1`, the Potency was 28.2 µM (active).

As for `N#C/C(=C\C=C\c1ccccc1[N+](=O)[O-])C(=O)NCc1ccccc1`, the Potency is 3.16 µM (active).

For the compound `Brc1cnc2nc(SCc3nc4ccccc4[nH]3)[nH]c2c1`, the Potency entry is “inactive”.

Turning to `CCN(CC)c1ccc(/C=C/c2cccc[n+]2C)c(OC)c1`, the Potency is 14.1 µM (active).

For `Cc1c(C(=O)N2c3ccccc3Sc3ccccc32)cccc1[N+](=O)[O-]`, the Potency entry is “inactive”.

With `CN(C)c1nc(N/N=C/c2c[nH]c3ccccc23)nc(N2CCOCC2)n1`, the Potency result was “inactive”.

`CCCOCc1ccc(O)c2ncccc12`: the Potency result is “inactive”.

`Cc1cc(NCc2ccccn2)n2nc(C)c(-c3ccc(Cl)cc3)c2n1`: the Potency was 20 µM (active).

Turning to `COCC(C)n1c(C)cc(C(=O)COC(=O)c2cccn2C)c1C` (stereo not given), the Potency result is “inactive”.

In the case of `CC(C(=O)c1ccc(-c2ccccc2)cc1)[n+]1cccc(NC(=O)c2ccccc2)c1` (stereo not given), the Potency entry was “inactive”.

For `CC(=O)Nc1ccc(CNc2nc(NC(C)C)nc3cc(-c4ccccc4)sc23)cc1`, the Potency is 25.1 µM (active).

With `COc1ccccc1/C=C1\SC(=S)N(CCC(=O)NC2=NCCS2)C1=O`, the Potency result is “inactive”.

Regarding `C[C@@H](CN1C2=NC[C@H](Cc3ccccc3)N2C[C@H]1Cc1ccc(O)cc1)NC(=O)CCC1CCCCC1`, the Potency was 17.8 µM (active).

Consider `COc1cc(C#Cc2c(-c3cncn3C)n(C)c3ccc(-c4ccc(CN5CCOCC5)cc4)cc23)cc(OC)c1`, for which the Potency result was “inactive”.

Consider `CN1OC[C@@H]2CN[C@H](c3ccc(-c4cc5ccccc5o4)cc3)C[C@@H]21`, for which the Potency result is “inactive”.

For `CCCOc1ccc(C(=O)NC(=S)NNC(=O)c2c(-c3ccccc3)noc2C)cc1`, the Potency entry is “inactive”.

In the case of `Cc1cc(C)n(-c2ccc(C(=O)N3CCN(S(=O)(=O)c4cccc(Br)c4)CC3)cc2)n1`, the Potency entry is “inactive”.

Turning to `COC(=O)c1c(NC(=O)c2ccc([N+](=O)[O-])o2)sc2c1CCN(C(C)C)C2`, the Potency was 15.8 µM (active).

For the compound `O=C(c1ccco1)N(CCCN1CCOCC1)c1nc(-c2ccc(Cl)cc2)cs1`, the Potency result is “inactive”.

On to `CC(Sc1ccc(Cl)cc1)C(=O)NNC(=O)c1ccccc1O` (stereo not given), for which the Potency entry is “inactive”.

Consider `CCc1ccc(C(=O)NNC(=O)C2CCN(c3ncnc4sc(C)c(C)c34)CC2)cc1`, for which the Potency entry was “inactive”.

Consider `Cc1ccc(/C=C2/SC(=S)N(CCCC(=O)Nc3cc([N+](=O)[O-])ccc3O)C2=O)cc1`, for which the Potency is 25.1 µM (active).

For `Cn1c(S(=O)(=O)c2ccc([N+](=O)[O-])cc2)nc(Br)c1Br`, the Potency entry was “inactive”.

As for `O=C(CCc1ccccc1)N/N=C/c1cc(Br)ccc1O`, the Potency result was “inactive”.

Regarding `CCOC(=O)[C@H]1[C@H]2COc3ccc(OC)cc3[C@@H]2N2C(=O)c3cc(OC)c(OC)cc3NC(=O)[C@@]12C`, the Potency entry is “inactive”.

As to `CCc1ccc(N(CC)C(=O)c2ccc3c(Cl)c4c(nc3c2)CCC4)cc1`, the Potency entry is “inactive”.

For `CC(C)(C)n1nnnc1C(c1cccs1)N(Cc1ccc(Cl)cc1)CC1CCCO1` (stereo not given), the Potency entry was “inactive”.

`COc1cccc(CNCCc2c[nH]c3ccccc23)c1OCc1ccc(F)cc1`: the Potency result is “inactive”.

In the case of `COc1ccc(/C=N/Nc2cc(N3CCCC3)nc(N3CCCC3)n2)cc1`, the Potency was 2.82 µM (active).

Consider `O=C(CC1NCCc2ccccc21)Nc1ccc(Cl)cc1` (stereo not given), for which the Potency entry is “inactive”.

Consider `CC(=O)Nc1cccc(-c2ccnc3c2CC(C)(C(=O)Nc2ccc(Cl)c(C(F)(F)F)c2)O3)c1` (stereo not given), for which the Potency was 28.2 µM (active).

`COc1ccc2c(c1)[nH]c1c(=O)n(/N=C/C3C(C)C=C(C)CC3C)c(=O)[nH]c12` (stereo not given): the Potency is 20 µM (active).

With `O=C(Nc1nc(-c2ccccn2)cs1)c1ccccc1-n1cnnn1`, the Potency was 7.94 µM (active).

On to `CC(C)(C)OC(=O)CNC(=O)c1[nH]cnc1C(=O)Nc1ccc(CNC(=O)OC(C)(C)C)cc1`, for which the Potency entry was “inactive”.

With `O=C(Nc1nc(-c2ccccn2)cs1)c1cc(Cl)ccc1[N+](=O)[O-]`, the Potency is 3.16 µM (active).

As to `COc1cc(Nc2ncc3c(n2)CCN(C(=O)Nc2ccc(C(C)C)cc2)C3)cc(OC)c1OC`, the Potency entry is “inactive”.

Turning to `CCCCOc1ccc(NC2=NC3(CCCC3)N=C(N)N2)cc1`, the Potency entry was “inactive”.

Consider `O=S(=O)([N-]c1nc2ccccc2nc1-[n+]1ccc(Cc2ccccc2)cc1)c1ccc(Br)s1`, for which the Potency is 3.55 µM (active).
